Results reported in ChEMBL document CHEMBL1157539, “Thousands of chemical starting points for antimalarial lead identification” (Nature, 2010).

Tested on: HepG2
Assay: GSK_TCMDC: Percent inhibition of human HepG2 cell line. Test compounds present at 10uM.
Assay type: functional

Row | SMILES | Inhibition
1 | Cc1n[nH]c2ccc(-c3cc(OC[C@@H](N)Cc4ccccc4)cnc3-c3cc4ccccc4s3)cc12.O=C(O)C(F)(F)F | 41%
2 | Clc1ccc(CNc2nc(NCCc3c[nH]cn3)nc(NC3CCCCC3)n2)cc1 | 0%
3 | COc1ccc(C(=O)N2CCC3(CC2)C(=O)N(CC(=O)NCC2CCCCC2)CN3c2ccccc2)cc1 | 18%
4 | OCCN1CCN(c2nc(Nc3cccc(F)c3)c3cnn(-c4ccccc4)c3n2)CC1 | 89%
5 | Br.CC1(C)NC(N)=NC(=N)N1OCCCOc1cccc2ccccc12 | 67%
6 | Cl.Nc1c2c(nc3ccc(NC(=O)CCCc4ccccc4)cc13)CCCC2 | 73%
7 | CCN(CC)S(=O)(=O)c1ccc(C=CC(=O)Nc2cc(Cl)ccc2N2CCOCC2)cc1 | 3%
8 | O=C(N[C@@H](CC1CCCCC1)C(=O)NCCN1CCCCC1)c1ccc(O)c(-c2ccc(Cl)c(Cl)c2)c1 | 14%
9 | COc1ccccc1-c1[nH]c2ccccc2c1CN1CCC(c2c(C)cccc2C)CC1 | 49%
10 | Cc1cc(C(=O)NCc2ccc(-c3c(C)noc3C)cc2)n(-c2ccc(Cl)cc2)n1 | 0%
11 | Cn1cncc1C(=O)Nc1cccc(-c2csc(-c3nc4ccccc4[nH]3)c2)c1 | 15%
12 | CC1CN(c2cnn(C/C=C/c3ccc(NC(=O)c4ccc5nonc5c4)cc3)c(=O)c2Cl)CC(C)N1.O=C(O)C(F)(F)F (configuration not stated) | 71%
